# Experimental data taken from ChEMBL document CHEMBL1961873, “Compounds: GSK PKIS; Assays: Nanosyn kinase panel” (2012).
# Molecular target: T1, Muscle, skeletal receptor tyrosine-protein kinase (Homo sapiens) (UniProt O15146);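 also: reported value is the mean percent inhibition of MuSK kinase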
# T1 sequence (whole entry): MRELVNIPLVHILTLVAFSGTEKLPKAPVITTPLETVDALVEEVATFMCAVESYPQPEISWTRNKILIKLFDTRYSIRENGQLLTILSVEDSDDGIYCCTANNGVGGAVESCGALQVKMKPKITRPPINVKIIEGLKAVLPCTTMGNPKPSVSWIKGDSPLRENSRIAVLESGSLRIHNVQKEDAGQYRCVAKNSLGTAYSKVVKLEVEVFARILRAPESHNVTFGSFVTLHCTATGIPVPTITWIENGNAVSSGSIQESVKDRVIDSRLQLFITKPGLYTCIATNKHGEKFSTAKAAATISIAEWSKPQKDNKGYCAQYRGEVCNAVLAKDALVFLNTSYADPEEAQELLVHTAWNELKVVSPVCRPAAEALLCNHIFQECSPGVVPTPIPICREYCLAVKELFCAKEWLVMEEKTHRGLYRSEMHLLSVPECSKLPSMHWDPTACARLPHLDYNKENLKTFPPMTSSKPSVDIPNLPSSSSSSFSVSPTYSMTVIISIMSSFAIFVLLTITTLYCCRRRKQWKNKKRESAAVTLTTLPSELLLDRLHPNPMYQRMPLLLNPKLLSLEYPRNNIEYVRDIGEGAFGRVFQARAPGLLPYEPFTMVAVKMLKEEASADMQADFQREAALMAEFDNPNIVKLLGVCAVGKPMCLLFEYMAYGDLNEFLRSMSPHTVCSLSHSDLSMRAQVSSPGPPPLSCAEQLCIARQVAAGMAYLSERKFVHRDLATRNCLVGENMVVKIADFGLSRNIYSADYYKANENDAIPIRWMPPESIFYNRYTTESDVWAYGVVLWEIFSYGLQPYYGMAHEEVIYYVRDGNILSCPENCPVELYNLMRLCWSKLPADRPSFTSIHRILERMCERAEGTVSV
# Conditions: at 1 µM
row,SMILES,inhibition
1,COc1cccc(-n2nc(C)c3c(N/N=C(\C)c4ccncc4)ncnc32)c1,0.36%
2,N#Cc1c(NC(=O)c2ccccc2F)sc2c1CCCC2,1.48%
3,COc1cc2ncnc(Nc3ccc4c(cnn4Cc4ccccc4)c3)c2cc1OC,2.89%
4,Cc1cc(O)cc(C)c1/C=C/c1cncc(C(=O)N(C)C)c1,8.5%
5,NS(=O)(=O)c1ccc(NC=C2C(=O)Nc3ccc4ncsc4c32)cc1,73%
6,NS(=O)(=O)c1ccc(-c2cc3ccncc3cc2OCc2ccccc2)cc1,0.07%
7,Cc1ccc2c(-c3ccnc(Nc4ccc5c(c4)OCCO5)n3)c(-c3ccc(C(F)(F)F)cc3)nn2n1,-5.36%
8,Cc1cc(-c2ccccn2)cc(C)c1/C=C/c1cncc(-c2nn[nH]n2)c1,5.02%
9,COc1cc(/C=N/Nc2ncnc3c2cnn3C(C)C)ccc1O,53.2%
10,COC(=O)c1cncc(/C=C/c2c(C)cc(O)cc2C)c1,3.88%
11,COc1ccc2ncnc(Nc3ccc(OCc4ccccc4)cc3)c2c1,1.74%
12,Cc1ccc(O)cc1Nc1ccnc2ccc(S(C)(=O)=O)cc12,5.56%
13,CC(C)c1ccc(Nc2nccc(-c3cnn4ncccc34)n2)cc1,8.57%
14,COc1cc2ncn(-c3cc(OCc4ccccc4S(C)(=O)=O)c(C#N)s3)c2cc1OC,50.6%
15,Nc1nccc(C#Cc2cncnc2Nc2ccc(OCc3cccc(F)c3)c(Cl)c2)n1,5.94%
16,[O-][S+]1CCN(Cc2ccc(-c3ccc4ncnc(Nc5ccc(OCc6ccccc6)c(Cl)c5)c4c3)o2)CC1,1.01%
17,CCS(=O)(=O)c1ccc(OC)c(Nc2nccc(N(C)c3ccc4c(C)n[nH]c4c3)n2)c1,1.07%

row,SMILES,inhibition
1,Nc1ccc(C#Cc2cncnc2Nc2ccc(OCc3cccc(F)c3)c(Cl)c2)cc1,-0.75%
2,O=S(=O)(CCOCc1ccc(-c2ccc3ncnc(Nc4ccc(OCc5cccc(F)c5)c(Cl)c4)c3c2)o1)c1ccccc1,5.38%
3,CS(=O)(=O)Nc1cccc(-c2ccc3c(NC(=O)C4CC4)n[nH]c3c2)c1,3.16%
4,CCCN1CCCC(c2ccc(Nc3nc(Nc4cc(F)ccc4C(N)=O)c4cc[nH]c4n3)c(OC)c2)C1 (stereo unspecified),12.2%
5,OCc1ccc(-c2nc(-c3ccccn3)c(-c3ccc4c(c3)OCO4)[nH]2)cc1,3.91%
6,COc1ccc(-c2nn3ncccc3c2-c2ccnc(Nc3cccc(C(F)(F)F)c3)n2)cc1,1.14%
7,CCn1c(-c2nonc2N)nc2c(C#CC(C)(C)O)nc(OCCNC)cc21,3.32%
8,Cc1cc(Cl)cc2c1NC(=O)C2=NNc1ccc(S(N)(=O)=O)cc1,0.5%
9,O=C(Nc1ccc(Oc2ccc3[nH]c(NC(=O)c4ccco4)nc3c2)cc1)Nc1cc(C(F)(F)F)ccc1F,83.5%
10,COc1cc(Nc2nccc(-c3cnn4ncccc34)n2)cc(OC)c1,42.5%
11,CS(=O)(=O)CCNCc1nc(-c2ccc3ncnc(Nc4ccc(OCc5cccc(C(F)(F)F)c5)cc4)c3c2)cs1,5.88%
12,CN(C)CCCn1c(-c2nonc2N)nc2cnccc21,4.01%
13,Cc1ccc(Nc2ccnc(Nc3cccc(C(N)=O)c3)n2)cc1O,26.7%
14,Oc1cccc(-c2nc(-c3ccccc3)[nH]c2-c2ccncc2)c1,8.69%
15,c1ccc(Cc2nc3ccc(Nc4ncnc5ccccc45)cc3[nH]2)cc1,3.78%
16,COC(=O)c1ccc2c(c1)C(=Cc1cc(Br)c(O)c(Br)c1)C(=O)N2,8.06%

# Molecular target: Platelet-derived growth factor receptor alpha (Homo sapiens) (UniProt P16234)
# Conditions: at 0.1 µM
# Platelet-derived growth factor receptor alpha (Homo sapiens), sequence (P16234 whole entry): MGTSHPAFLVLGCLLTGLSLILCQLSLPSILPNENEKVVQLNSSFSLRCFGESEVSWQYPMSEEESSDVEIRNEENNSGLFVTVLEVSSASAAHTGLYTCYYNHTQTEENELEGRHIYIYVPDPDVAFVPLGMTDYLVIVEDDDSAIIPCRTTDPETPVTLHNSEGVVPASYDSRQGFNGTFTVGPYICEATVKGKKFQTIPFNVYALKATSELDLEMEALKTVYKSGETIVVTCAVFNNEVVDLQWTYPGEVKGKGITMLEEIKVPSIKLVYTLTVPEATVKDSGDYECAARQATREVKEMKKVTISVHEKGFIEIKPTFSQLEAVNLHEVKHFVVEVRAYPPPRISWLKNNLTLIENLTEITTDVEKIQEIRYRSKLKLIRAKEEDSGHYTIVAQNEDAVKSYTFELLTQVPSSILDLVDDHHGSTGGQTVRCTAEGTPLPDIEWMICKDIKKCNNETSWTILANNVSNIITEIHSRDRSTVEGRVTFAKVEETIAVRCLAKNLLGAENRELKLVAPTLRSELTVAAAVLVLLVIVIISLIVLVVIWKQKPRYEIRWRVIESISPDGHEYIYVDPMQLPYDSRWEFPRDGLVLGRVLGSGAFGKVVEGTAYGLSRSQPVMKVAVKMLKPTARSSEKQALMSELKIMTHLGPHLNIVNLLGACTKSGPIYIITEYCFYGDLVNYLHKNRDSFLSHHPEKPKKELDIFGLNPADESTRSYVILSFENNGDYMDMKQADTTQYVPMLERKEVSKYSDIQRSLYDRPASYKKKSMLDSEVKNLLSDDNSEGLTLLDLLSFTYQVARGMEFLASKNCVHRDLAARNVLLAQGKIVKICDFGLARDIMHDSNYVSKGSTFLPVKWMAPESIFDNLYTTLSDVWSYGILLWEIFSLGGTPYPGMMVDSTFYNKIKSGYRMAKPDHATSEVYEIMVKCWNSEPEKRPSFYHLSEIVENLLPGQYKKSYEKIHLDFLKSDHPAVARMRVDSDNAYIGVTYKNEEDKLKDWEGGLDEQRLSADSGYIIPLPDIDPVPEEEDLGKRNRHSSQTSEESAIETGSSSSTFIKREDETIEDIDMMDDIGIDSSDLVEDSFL
row,SMILES,inhibition
1,COc1cccc(-n2nc(C)c3c(N/N=C(\C)c4ccncc4)ncnc32)c1,1.29%
2,N#Cc1c(NC(=O)c2ccccc2F)sc2c1CCCC2,1.47%
3,COc1cc2ncnc(Nc3ccc4c(cnn4Cc4ccccc4)c3)c2cc1OC,9.97%
4,Cc1cc(O)cc(C)c1/C=C/c1cncc(C(=O)N(C)C)c1,11.8%
5,NS(=O)(=O)c1ccc(NC=C2C(=O)Nc3ccc4ncsc4c32)cc1,69.8%
6,NS(=O)(=O)c1ccc(-c2cc3ccncc3cc2OCc2ccccc2)cc1,8.15%
7,Cc1ccc2c(-c3ccnc(Nc4ccc5c(c4)OCCO5)n3)c(-c3ccc(C(F)(F)F)cc3)nn2n1,3.02%
8,Cc1cc(-c2ccccn2)cc(C)c1/C=C/c1cncc(-c2nn[nH]n2)c1,4.62%
9,COc1cc(/C=N/Nc2ncnc3c2cnn3C(C)C)ccc1O,17.4%
10,COC(=O)c1cncc(/C=C/c2c(C)cc(O)cc2C)c1,14.8%
11,COc1ccc2ncnc(Nc3ccc(OCc4ccccc4)cc3)c2c1,4.33%
12,Cc1ccc(O)cc1Nc1ccnc2ccc(S(C)(=O)=O)cc12,72.2%
13,CC(C)c1ccc(Nc2nccc(-c3cnn4ncccc34)n2)cc1,13%
14,COc1cc2ncn(-c3cc(OCc4ccccc4S(C)(=O)=O)c(C#N)s3)c2cc1OC,59.9%
15,Nc1nccc(C#Cc2cncnc2Nc2ccc(OCc3cccc(F)c3)c(Cl)c2)n1,15.4%
16,[O-][S+]1CCN(Cc2ccc(-c3ccc4ncnc(Nc5ccc(OCc6ccccc6)c(Cl)c5)c4c3)o2)CC1,6.03%
17,CCS(=O)(=O)c1ccc(OC)c(Nc2nccc(N(C)c3ccc4c(C)n[nH]c4c3)n2)c1,22.9%

row,SMILES,inhibition
1,Nc1ccc(C#Cc2cncnc2Nc2ccc(OCc3cccc(F)c3)c(Cl)c2)cc1,3.02%
2,O=S(=O)(CCOCc1ccc(-c2ccc3ncnc(Nc4ccc(OCc5cccc(F)c5)c(Cl)c4)c3c2)o1)c1ccccc1,4.21%
3,CS(=O)(=O)Nc1cccc(-c2ccc3c(NC(=O)C4CC4)n[nH]c3c2)c1,3.7%
4,CCCN1CCCC(c2ccc(Nc3nc(Nc4cc(F)ccc4C(N)=O)c4cc[nH]c4n3)c(OC)c2)C1 (stereo unspecified),10.1%
5,OCc1ccc(-c2nc(-c3ccccn3)c(-c3ccc4c(c3)OCO4)[nH]2)cc1,9.57%
6,COc1ccc(-c2nn3ncccc3c2-c2ccnc(Nc3cccc(C(F)(F)F)c3)n2)cc1,1%
7,CCn1c(-c2nonc2N)nc2c(C#CC(C)(C)O)nc(OCCNC)cc21,3.73%
8,Cc1cc(Cl)cc2c1NC(=O)C2=NNc1ccc(S(N)(=O)=O)cc1,5.26%
9,O=C(Nc1ccc(Oc2ccc3[nH]c(NC(=O)c4ccco4)nc3c2)cc1)Nc1cc(C(F)(F)F)ccc1F,68%
10,COc1cc(Nc2nccc(-c3cnn4ncccc34)n2)cc(OC)c1,19.5%
11,CS(=O)(=O)CCNCc1nc(-c2ccc3ncnc(Nc4ccc(OCc5cccc(C(F)(F)F)c5)cc4)c3c2)cs1,5.06%
12,CN(C)CCCn1c(-c2nonc2N)nc2cnccc21,6.93%
13,Cc1ccc(Nc2ccnc(Nc3cccc(C(N)=O)c3)n2)cc1O,48.1%
14,Oc1cccc(-c2nc(-c3ccccc3)[nH]c2-c2ccncc2)c1,8.99%
15,c1ccc(Cc2nc3ccc(Nc4ncnc5ccccc45)cc3[nH]2)cc1,8.25%
16,COC(=O)c1ccc2c(c1)C(=Cc1cc(Br)c(O)c(Br)c1)C(=O)N2,5.39%
